According to PubChem BioAssay (NCATS):
Records with an inconclusive call do not appear. Where a call stands in place of a potency, no number is given. The source made the active and inactive calls. The call rests on the fitted dose curve; in most records, active means well fitted cell-killing curve with a large enough effect; inconclusive means small, poorly fitted or top-dose-only effect; inactive means flat fitted curve, though single readings scatter.

Assays:
[1] = Cell Viability - LYMP2-010 (AID 981); further: nearly all actives have a fitted effect of over 55% in size
Summary of the method: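 qHTS cytotoxicity, 1536-well: 2500 cells/well, 5 hr settle, 24 hr compound at 37 C, CellTiter-Glo 30 min RT, luminescence read. Decrease in ATP = toxicity; AC50 via standard Hill equation. Positive control tetraoctylammonium bromide.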

[2] = Cell Viability - LYMP2-012 (AID 982);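 further: cellular ATP by luciferase luminescence where a drop means cytotoxicity; cells exposed to compound for one day before reading; nearly all actives have a fitted effect of over 55% in size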
[3] = Cell Viability - LYMP2-022 (AID 987); further: nearly all actives have a fitted effect of over 55% in size
Summary of the method: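 Luminescent ATP read-out (CellTiter-Glo, 30 min, RT) after 24 hr, 37 C compound exposure of 2500 human lymphoblastoid cells/well in complete medium. Cytotoxicity taken as concentration-dependent ATP loss; AC50 from standard Hill equation.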

[4] = Cell Viability - LYMP2-002 (AID 977);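 further: compound exposure lasted 24 h at 37 °C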
Summary of the method: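 Human lymphoblastoid cells (2500/well) in complete medium were preincubated 5 hr at 37 C, then exposed to compounds for 24 hr at 37 C. Intracellular ATP was read by CellTiter-Glo luminescence; AC50 came from Hill-equation concentration-response fits.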

[5] = Cell Viability - LYMP2-006 (AID 978); further: nearly all actives have a fitted effect of over 60% in size
Summary of the method: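 In this cytotoxicity screen, the human lymphoblastoid line grew in complete medium with test compounds for 24 hr at 37 C. Cellular ATP served as the viability signal.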

[6] = Cell Viability - LYMP2-007 (AID 979);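 further: cells exposed to compound for 24 h before reading; nearly all actives have a fitted effect of over 60% in size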
Summary of the method: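 qHTS cytotoxicity: 2500 cells/well, 5 hr 37 C settle, compound 24 hr 37 C, CellTiter-Glo 30 min RT, luminescence. Decrease in ATP = toxicity. AC50 by standard Hill equation; tetraoctylammonium bromide positive control.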

[7] = Cell Viability - LYMP2-014 (AID 983); further: nearly all actives have a fitted effect of over 50% in size
Summary of the method: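 2500 cells/well, 5 hr 37 C; cpd 24 hr 37 C, complete medium; CellTiter-Glo 30 min RT, luminescence; ATP loss = toxicity; AC50 via Hill eqn; tetraoctylammonium bromide positive control.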

[8] = Cell Viability - LYMP2-016 (AID 984); further: nearly all actives have a fitted effect of over 55% in size
Summary of the method: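 Concentration-dependent ATP depletion measured in LYMP2-016 lymphoblastoid cells, 24 h, 37 C; luciferase-based luminescent detection; Hill-equation AC50.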

[9] = Cell Viability - LYMP2-018 (AID 985); further: nearly all actives have a fitted effect of over 50% in size
Summary of the method: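 2500 cells/well; 5 hr 37 C; cmpd 24 hr 37 C, complete medium; CellTiter-Glo 30 min RT; luminescence. Tetraoctylammonium bromide positive control. AC50 via Hill fit.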

[10] = Cell Viability - LYMP2-020 (AID 986); further: nearly all actives have a fitted effect of over 55% in size
Summary of the method: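 qHTS, 2500 cells/well; 5 hr then 24 hr compound exposure, 37 C; CellTiter-Glo luminescence after 30 min RT; ATP decrease taken as cytotoxicity; AC50 via Hill equation; tetraoctylammonium bromide positive control.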
Potency means the concentration at half of the fitted maximal effect.

SMILES | Potency [1] | Potency [2] | Potency [3] | Potency [4] | Potency [5] | Potency [6] | Potency [7] | Potency [8] | Potency [9] | Potency [10]
CC(C)(C)NC(=O)[C@@H]1C[C@@H]2CCCC[C@@H]2CN1C[C@@H](O)[C@H](Cc1ccccc1)NC(=O)[C@H](CC(N)=O)NC(=O)c1ccc2ccccc2n1 | 50.1 µM (active) | 50.1 µM (active) | 50.1 µM (active) |  |  |  |  |  |  | 
CC(O)CO (stereo not given) | inactive | inactive | inactive | inactive | inactive | inactive | inactive | inactive | inactive | inactive
CC1=C(/C=C/C(C)=C/C=C/C(C)=C/CO)C(C)(C)CCC1 | 50.1 µM (active) | 50.1 µM (active) | 39.8 µM (active) | inactive | inactive |  |  |  | 50.1 µM (active) | 50.1 µM (active)
IC(I)I | inactive | inactive | inactive | inactive | inactive | inactive | inactive | inactive | inactive | inactive
O=CCCCC=O | 20 µM (active) | 15.8 µM (active) | 10 µM (active) | 31.6 µM (active) | 25.1 µM (active) | 20 µM (active) | 25.1 µM (active) | 25.1 µM (active) | 20 µM (active) | 15.8 µM (active)
Cc1ccccc1 | inactive | inactive | inactive | inactive | inactive | inactive | inactive | inactive | inactive | inactive
CCCCCCCC(=O)O | inactive | inactive | inactive | inactive | inactive | inactive | inactive | inactive | inactive | inactive
O=C(O)CCC(=O)C(=O)O | inactive | inactive | inactive | inactive | inactive | inactive | inactive | inactive | inactive | inactive
CCOc1ccc2c(c1)C(C)=CC(C)(C)N2 |  |  |  | inactive | inactive | inactive | inactive | inactive | inactive | 
O=S(=O)(O)O | inactive | inactive | inactive | inactive | inactive | inactive | inactive | inactive | inactive | inactive
CCCCC/C=C\C/C=C\CCCCCCCC(=O)O |  | inactive | inactive | inactive | inactive | inactive | inactive | inactive | inactive | inactive
CC(C)=O | inactive | inactive | inactive | inactive | inactive | inactive | inactive | inactive | inactive | inactive
Nc1ccn([C@H]2CS[C@@H](CO)O2)c(=O)n1 | inactive | inactive | inactive | inactive | inactive | inactive | inactive | inactive | inactive | inactive
CCCCCCCC/C=C\CCCCCCCC(=O)O | inactive | inactive | inactive | inactive | inactive | inactive | inactive | inactive | inactive | inactive
CCOC(C)=O | inactive | inactive | inactive | inactive | inactive | inactive | inactive | inactive | inactive | inactive
CC1=C2[C@@H]([C@H](C)CC[C@H]2/C=C(\C)C(=O)O)[C@H](O)C1 | inactive | inactive | inactive | inactive | inactive | inactive | inactive | inactive | inactive | inactive
